DAX1 inh-1 – DAX1 (NR0B1) inhibitors on StAR promoter, primary screen, cell-based, luminescence, SF-1 (NR5A1), full-length DAX-1; HEK293T StAR-luciferase reporter, SF-1/DAX-1 repression relief; inhibition, % at 6.8 µM; 370,000 tested, 1.1% active;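 active = inhibition above the mean over all tested compounds plus 3 SD, cut at about 3.6% in these data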;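 note: 0% = DAX-1 cells with DMSO and 100% = cells lacking DAX-1 with DMSO; higher inhibition means more luminescence from relief of DAX-1 repression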
hgDAF12 agonist – H. glycines DAF-12 receptor agonists, primary screen, cell-based, luminescence, HEK293, GAL4 fusion, UAS-luciferase; AID 687014, 2013; Nuclear hormone receptor DAF-12 (Heterodera glycines), GAL4 fusion; 370,000 tested, 1.8% active; activation, % at 6.8 µM; HEK293 GAL4-hgDAF12 UAS-luciferase reporter, agonist luminescence; normalized to butyrate control;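 active = activation above a cutoff set at the mean of all screened compounds plus 3 SD, cut at about 10% in these data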;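 note: 0% = DMSO wells and 100% = sodium butyrate wells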
ssDAF-12 act – S. stercoralis DAF-12 nuclear receptor activators, primary screen, cell-based, luminescence, HEK293, GRIP1 co-expression, lit1-tk-luc; Nuclear hormone receptor DAF-12 (Strongyloides stercoralis); 370,000 tested, 1% active; HEK293 ssDAF-12/GRIP1 lit1-tk-luc reporter; % of 3 µM dafachronic acid response; activation, % at 6.8 µM;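 active = activation above the mean over all tested compounds plus 3 SD, cut at about 0.9% in these data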;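 note: 0% = DMSO-only wells and 100% = 3 µM delta7-dafachronic acid wells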
DAX1 inh-2 – DAX1 (NR0B1) inhibitors, primary screen, cell-based, HEK293, Gal4-DAX1, luciferase luminescence. 340,000 tested, 0.99% active. AID 504766, 2011. Nuclear receptor subfamily 0 group B member 1 (Homo sapiens), P51843. HEK293 Gal4-DAX1 luciferase reporter. inhibition, % at 6.75 µM;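 active = inhibition above the mean over all tested compounds plus 3 SD, cut at about 4.2% in these data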;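 note: 0% = DAX1-transfected cells with DMSO and 100% = empty-vector control cells with DMSO; inhibition shows as a rise in luminescence from relieved DAX1 repression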
Target sequence (P51843 207-470 limits assumed): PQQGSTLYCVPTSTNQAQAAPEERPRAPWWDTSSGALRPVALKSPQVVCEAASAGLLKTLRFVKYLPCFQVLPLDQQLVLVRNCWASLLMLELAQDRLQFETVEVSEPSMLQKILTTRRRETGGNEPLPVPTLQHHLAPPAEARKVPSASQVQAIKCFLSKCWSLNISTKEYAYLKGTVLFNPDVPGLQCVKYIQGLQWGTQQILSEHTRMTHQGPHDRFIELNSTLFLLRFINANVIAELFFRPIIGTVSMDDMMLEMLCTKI
hcDAF-12 act – H. contortus DAF-12 nuclear receptor activators, primary screen, cell-based, luminescence, HEK293, lit1-tk-luc reporter | HEK293 hcDAF-12 lit1-tk-luc reporter; 0% DMSO, 100% Δ7-dafachronic acid | activation, % at 6.8 µM | 370,000 tested, 1.4% active | AID 652067, 2013;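 active = activation above the mean of all tested compounds plus 3 SD, cut at about 5.5% in these data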;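 note: 100% = response to 3 µM Δ7-dafachronic acid high control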
* marks the source's active call; other numbers are inactive results; x = not tested or not shown. Hits are enriched below; roughly 4.1% of the tested compounds scored in any of these assays.

SMILES | DAX1 inh-1 | hgDAF12 agonist | ssDAF-12 act | DAX1 inh-2 | hcDAF-12 act
COc1cccc(/C=C/C(=O)OCC(=O)c2ccccc2)c1OC | 3 | 13* | 0 | -1 | 6.1*
O=S(=O)(NCc1cn(Cc2ccccc2)nn1)c1ccccc1Br | 0 | -2 | -1 | x | -1
COc1ccc(C)c2sc(N(CCN(C)C)C(=O)/C=C/c3cccs3)nc12 | 0 | 1 | 1.2* | 0 | 6.1*
COC(=O)[C@]12C[C@H](CC(=O)NCc3cccc(C(F)(F)F)c3)C(=O)N(CCc3ccc(OC)c(OC)c3)C1=C[C@H](C1CCCC1)O[C@@H]2C | -2 | -1 | -1 | x | -2
CCCc1cc(=O)n2[nH]c(-c3ccc(Br)cc3)cc2n1 | 2 | 6 | 1.1* | 1 | 5.6*
O=C(NCC(=O)N1CCCC(C(F)(F)F)C1)c1ccccc1Br (centres undefined) | 1 | 1 | 1.3* | -1 | 4
C/C(=C\c1ccccc1)C(=O)Nc1ccc(Cl)cn1 | 3 | 12* | 0 | 1 | 5.6*
[O-]c1n[n+](-c2ccc(Cl)cc2Cl)cc2ccccc12 | 0 | -1 | -1 | 4.4* | -1
Cc1ccc(-c2cnco2)cc1 | 0 | -2 | -2 | 6.3* | 2
COC(=O)[C@H](C(C)C)N(CCCc1cn(Cc2ccc(C)cc2)nn1)S(=O)(=O)c1ccc(F)cc1Br | -2 | -6 | -2 | x | -2
O=C(/C=C/c1ccc2c(c1)OCO2)Nc1nc2ccc(F)cc2s1 | 2 | 7 | 1 | 4.8* | 3
COC/C=C/C1=CC2=CC(=O)C(C)(OC(=O)c3cnc4ccccc4n3)C(=O)C2=CN1CCCCO (centres undefined) | 0 | -1 | -1 | 4.2* | 0
COc1ccc(NC(=O)n2ncc3c(C)cccc32)cc1OC | 1 | 5 | 0 | 0 | -1
Cc1ccc(S(=O)(=O)CC(=O)N(CCCN2CCOCC2)c2nc3c(F)cccc3s2)cc1 | 4.1* | 4 | 0 | 2 | 0
CCOC(=O)NC(=O)C(=CNc1ccc(C)cc1)C(=O)NC(=O)OCC | 0 | 0 | 0 | 1 | 6.5*
CCCCN(C(=O)c1oc2ccc(OCC)cc2c1C)c1c(N)n(CC(C)C)c(=O)[nH]c1=O | 4.2* | 0 | -1 | 0 | 2
COc1ccc(NC(=O)COC(=O)c2cc(OC)c(OC)c(OC)c2)c([N+](=O)[O-])c1 | 0 | 1 | 0 | -1 | 0
COc1ccc(N2C(=O)CC(Sc3nc(C)cc(C)n3)C2=O)cc1OC (centres undefined) | 0 | 1 | -1 | -2 | 1
C[C@H]1CN([C@@H](C)CO)C(=O)CCCn2nncc2CO[C@H]1CN(C)C(=O)NC1CCCCC1 | -1 | 0 | -1 | 5.1* | -2
COc1cccc(NC(=O)CN(C)C(C)C(=O)Nc2ccc(C(C)=O)cc2)c1 (centres undefined) | 0 | -5 | -1 | 6.8* | -1
CCOc1cc(S(=O)(=O)NCC2OCCc3ccccc32)c(OCC)cc1-n1cnnn1 (centres undefined) | 0 | 0 | -1 | 4.6* | 0
CCCCCn1cnc2sc(CC)cc2c1=O | 3 | 12* | -1 | 0 | 1
C[C@H](Cc1ccccc1)Nc1ncnc2c1ncn2[C@@H]1O[C@H](CO)[C@@H](O)[C@H]1O | 3.8* | 1 | -1 | 0 | -3
CCOC(=O)N[C@H](C(=O)N1CCC[C@H]1C(=O)NC1CCCC1)c1ccccc1 | 1 | -2 | -1 | x | -1
CN(C)/C=C(/C(=O)c1ccccc1Cl)S(=O)(=O)c1ccccc1 | 2 | -2 | -1 | 3 | -1
SMILES | DAX1 inh-1 | hgDAF12 agonist | ssDAF-12 act | DAX1 inh-2 | hcDAF-12 act
O=C(C#Cc1ccccc1)Nc1ccccc1F | 0 | 11* | -1 | 2 | 0
Cc1ccc(C2=NN(C(=O)CCC(=O)O)C(c3cccs3)C2)cc1 (centres undefined) | 0 | 1 | -1 | -1 | 0
O=C(NCc1ccc(F)cc1)c1c2c(nc3ccccc13)CCC2 | 4.5* | 4 | 0 | 0 | 3
CCc1cc2c(nc1CC)CCCN2S(=O)(=O)c1ccc(OC)cc1 | -4 | -3 | -2 | x | -3
COc1ccc(-c2cc3ccc(O)cc3oc2=O)cc1OC | 0 | 3 | 0 | 0 | 5.8*
O=C(Nc1nccs1)c1ccc2sc([C@H]3C[C@H](O)[C@@H](CO)O3)nc2c1 | 1 | 7 | 0 | x | 1
COc1cc2sc(NC(=O)c3ccco3)nc2cc1Cl | 2 | 12* | 0 | 6.7* | 5
CNc1ccccc1C(=O)OCC(=O)N1CCc2ccccc2C1 | 1 | 2 | -1 | 0 | 0
CC(C)CNC(=S)NC(=O)c1ccc(Cl)cc1Cl | 0 | 5 | -1 | -1 | 1
COC(=O)c1[nH]c2ccc(C)cc2c1NC(=O)NC1CCCCC1 | 0 | 1 | -2 | 1 | 0
CCn1cc(Br)c(C(=O)Nc2ccc(OC)cc2)n1 | 1 | 1 | -1 | 0 | 0
CC(C)c1ccc(NC(=O)COC(=O)CC2CCCC2)cc1 | 2 | 0 | 0 | 0 | 0
COc1ccc(CN2CCC(n3nccc3NC(=O)C3CC3)CC2)c(Cl)c1OC | 0 | -1 | -1 | 0 | -1
CCC(=O)Nc1ccc2c(c1)Cc1cc([N+](=O)[O-])ccc1-2 | 1 | 11* | -1 | 1 | 0
CCOc1ccc(C(=O)Nc2nnn(CC)n2)cc1 | 1 | 12* | 0 | 0 | 5
CC(C(=O)NCc1ccccc1)n1c(-c2ccc3c(c2)CCO3)nc2ccccc21 (centres undefined) | -1 | 0 | -1 | x | 2
c1coc(-c2nc3ccccc3s2)c1 | 1 | 9 | 1 | 1 | 4
Cc1cc(C)cc(N(CC(=O)NC2CCC(C)CC2)S(=O)(=O)c2ccc(C)c(C)c2)c1 (centres undefined) | 2 | 5 | 0 | x | -1
CC(=O)N1N=C2c3ccccc3CCC2C1c1cccs1 (centres undefined) | 0 | 0 | 0 | x | 1
C=CCNC(=O)C1(S(=O)(=O)c2ccccc2)CC=CC1 | 1 | 1 | -1 | 5.2* | 0
CCc1nnc(NC(=O)CSC(=S)N2CCOCC2)s1 | -1 | 2 | -1 | 1 | 0
O=C(Cc1ccc([N+](=O)[O-])cc1)Nc1nccs1 | 0 | 0 | 0 | 7.2* | -1
Cc1ccc(C(=O)NC2CCCCN(C)C2=O)c(C)c1 (centres undefined) | 0 | 4 | -1 | x | 1
COc1ccc(C(=O)N/C(=C\c2cn(C)c3ccccc23)C(=O)NCCCN2CCOCC2)cc1OC | 0 | 2 | -1 | 0 | 0
Cc1c[n+](C)ccc1CC1C([N+](=O)[O-])=C[N-]c2ncnn21 (centres undefined) | 0 | -4 | -2 | 2 | 0
CCOc1ccc2nc(C(C)O)[nH]c2c1 (centres undefined) | 0 | 1 | 0 | 4 | 0
O=C(Nc1nnc(-c2ccccc2)s1)c1ccccc1O | 1 | 4 | -1 | 3 | 1
Cc1cccc(NC(=O)[C@@H]2CCCN2C2=NS(=O)(=O)c3ccccc32)c1C | -1 | 4 | -1 | 4.4* | 0

Compound activity: PubChem BioAssay, The Scripps Research Institute Molecular Screening Center
